Source: PubChem
USP2a inh: qHTS Assay for Inhibitors of Ubiquitin-specific Protease USP2a Using CHOP2 as the Reporter. Ubiquitin carboxyl-terminal hydrolase 2 (Homo sapiens), O75604. Potency, µM (titrated, usually from 38.3 µM), for inactives: top-dose activity change, negative = inhibition, most hits filed as inhibitors. hit rate 0.01% among 330,000. USP2 core, Ub-CHOP2 coupled fluorogenic reporter, 485/531;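 note: potency is the fitted concentration of half-maximal effect; plate controls were DMSO wells for no effect and full inhibition by NEM control for full effect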
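Deubiquitinase activity read as fluorescence (485/531 nm) after Ub-CHOP2 cleavage activates the enterokinase reporter on its substrate; USP2 core 10nM, Ub-CHOP2 and substrate 25nM each, 30min compound preincubation then 60min RT; data normalized to NEM, curves fitted.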
PLK1 PBD block: qHTS for Inhibitors of PLK1-PDB (polo-like kinase 1 - polo-box domain): Primary Screen. Serine/threonine-protein kinase PLK1 (Homo sapiens), P53350. Plk1 PBD binding of FITC phosphopeptide, fluorescence polarization. Potency, µM, inactives show max response, negative = inhibition, hits mostly inhibitors. hit rate 2.8% among 360,000; note: potency is the fitted concentration of half-maximal effect; series mostly up to about 57 µM; nearly all actives have a fitted effect of over 65% in size
PI5P4K alpha inh: qHTS for Inhibitors of phosphatidylinositol 5-phosphate 4-kinase (PI5P4K); max response, %; AID 652105, 2013; hit rate 1.2% among 330,000; PI5P4Kalpha enzyme, ADP-Glo luminescence, 60 min; stronger effect = lower value; active = max response of -50% or lower; inconclusive = between -30% and -50%; inactive = -30% or higher; note: value at the top dose of about 77 µM
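Luminescence from ADP-Glo served as readout of PI5P4Kalpha activity in a qHTS format. Reaction: enzyme, substrate, compound, ATP at 5 microM final, 60 min at RT.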
WRN helicase inh: qHTS for Inhibitors of WRN Helicase | WRN helicase unwinding, fluorescent forked duplex, kinetic | Potency, µM (highest dose often 114 µM), without a hit: at the highest dose activity change, negative = inhibition, actives largely listed as inhibitors | hit rate 0.46% among 360,000; note: potency is the fitted concentration of half-maximal effect; nearly all actives have a fitted effect of over 55% in size
Target sequence (Q14191 whole entry, looked up): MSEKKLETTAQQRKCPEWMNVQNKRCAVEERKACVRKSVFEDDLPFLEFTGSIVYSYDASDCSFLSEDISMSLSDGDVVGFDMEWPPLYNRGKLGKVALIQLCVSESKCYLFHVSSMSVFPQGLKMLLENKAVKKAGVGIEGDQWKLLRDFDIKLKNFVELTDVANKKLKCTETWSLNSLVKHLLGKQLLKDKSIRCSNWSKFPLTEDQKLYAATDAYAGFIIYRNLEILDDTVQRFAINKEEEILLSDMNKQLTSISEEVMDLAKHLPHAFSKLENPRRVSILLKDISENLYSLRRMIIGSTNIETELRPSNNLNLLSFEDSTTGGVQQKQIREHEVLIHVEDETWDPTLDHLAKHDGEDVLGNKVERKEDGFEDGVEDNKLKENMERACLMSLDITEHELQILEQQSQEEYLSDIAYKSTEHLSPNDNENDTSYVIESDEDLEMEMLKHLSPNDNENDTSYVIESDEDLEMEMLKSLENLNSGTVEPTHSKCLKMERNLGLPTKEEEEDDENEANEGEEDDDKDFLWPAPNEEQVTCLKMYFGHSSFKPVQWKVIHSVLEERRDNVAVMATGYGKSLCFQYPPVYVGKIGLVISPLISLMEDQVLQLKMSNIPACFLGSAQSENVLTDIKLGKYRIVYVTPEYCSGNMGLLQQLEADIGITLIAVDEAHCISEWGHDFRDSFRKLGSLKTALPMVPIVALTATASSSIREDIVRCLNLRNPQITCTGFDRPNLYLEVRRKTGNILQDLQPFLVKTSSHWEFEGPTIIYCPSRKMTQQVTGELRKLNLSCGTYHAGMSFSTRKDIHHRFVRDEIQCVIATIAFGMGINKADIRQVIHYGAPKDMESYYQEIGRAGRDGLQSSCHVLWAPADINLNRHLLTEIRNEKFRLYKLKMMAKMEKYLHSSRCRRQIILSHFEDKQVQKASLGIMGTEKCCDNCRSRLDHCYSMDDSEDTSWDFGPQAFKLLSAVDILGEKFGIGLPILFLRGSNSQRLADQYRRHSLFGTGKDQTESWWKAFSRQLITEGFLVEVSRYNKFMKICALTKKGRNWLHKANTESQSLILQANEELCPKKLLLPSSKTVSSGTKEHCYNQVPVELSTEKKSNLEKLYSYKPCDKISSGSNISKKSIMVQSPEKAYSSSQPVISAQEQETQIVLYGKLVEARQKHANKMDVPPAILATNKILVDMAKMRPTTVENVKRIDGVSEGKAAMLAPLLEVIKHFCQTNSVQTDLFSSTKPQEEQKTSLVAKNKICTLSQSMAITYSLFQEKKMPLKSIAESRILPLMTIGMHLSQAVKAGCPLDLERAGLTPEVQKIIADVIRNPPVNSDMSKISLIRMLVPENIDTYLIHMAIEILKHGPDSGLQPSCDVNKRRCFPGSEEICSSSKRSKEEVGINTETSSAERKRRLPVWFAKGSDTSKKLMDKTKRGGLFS
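Enzyme (20 nM final) and test compound sit together 15 min at room temperature before substrate addition. Substrate is a single-forked duplex oligonucleotide (100 nM) labelled with fluorophore and quencher, with 2 mM ATP; helicase unwinding raises red fluorescence, read kinetically.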
USP1-UAF1 inh: Inhibitors of USP1/UAF1: Primary Screen. Ubiquitin carboxyl-terminal hydrolase 1 (Homo sapiens), O94782. recombinant USP1/UAF1, Ub-Rhodamine cleavage fluorescence. Potency, µM (top dose mostly 57.1 µM), inactives show at the highest dose activity change, negative = inhibition, usual class: inhibitors. hit rate 0.23% among 390,000. AID 743255, 2014; note: potency is the fitted concentration of half-maximal effect; nearly all actives have a fitted effect of over 60% in size
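1 nM enzyme complex + cpd, 15 min RT; start with Ub-Rho 150nM final; kinetic fluorescence ex 480/em 540, 6 reads q60 s. Buffer 50mM HEPES pH 7.8, 0.5mM EDTA, 0.1 mg/ml BSA, 1mM TCEP, 0.01% Tween-20.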
* = called active by the depositor; [ ] = another dose, or the depositor's remark. Rows were chosen to be rich in hits. Some 3.3% of all compounds tested hit in one or more screens of this group. Unless noted, calls come from the whole dose curve; as a rule, active = well fitted curve in the direction sought with a large enough effect; inconclusive = small, poorly fitted or top-dose-only effect, or another doubt; inactive = no such curve, though single readings can be large; an effect the other way counts as inactive or inconclusive. Unless noted, % is set by controls: 0 for no effect and ±100 for the full control effect.

Screening CC(=O)N1CCN(CC(=O)Nc2sccc2C#N)CC1 returned USP2a inh 1.7%, PLK1 PBD block 23.8µM*, PI5P4K alpha inh -9.8, WRN helicase inh -6.6% and USP1-UAF1 inh 1.9%.
Screening S=C1NCCNC(=S)NCCOCCOCCN1 returned USP2a inh -0.8%, PLK1 PBD block 26.7µM*, PI5P4K alpha inh -25.9, WRN helicase inh -22.7% and USP1-UAF1 inh inconclusive.
Screening CCOC(=O)C1(Cc2ccc(OC)cc2)CCN(C(=O)C2=CCCC2)CC1 returned USP2a inh 3.3%, PLK1 PBD block 5.2%, PI5P4K alpha inh -94.5*, WRN helicase inh 9.7% and USP1-UAF1 inh -24.7%.
O=C(CS(=O)(=O)Cc1ccccc1)N1CCN(c2cccc(C(F)(F)F)c2)CC1 was read as USP2a inh -0.4%, PLK1 PBD block 29.9µM*, PI5P4K alpha inh -3.4, WRN helicase inh -4.1% and USP1-UAF1 inh -14.4%.
`C#CCOCCOCCOCCNc1nc(N2CCN(C(=O)CCCCCCCCCCNC(=O)[C@H](CCCCN)n3cc(CCO)nn3)CC2)nc(N2CCN(C(=O)CCCCCCCCCCNC(=O)[C@H](CCCCN)n3cc(CCO)nn3)CC2)n1` gave USP2a inh inconclusive, PLK1 PBD block -9.2%, PI5P4K alpha inh -66.9*, WRN helicase inh -9.7% and USP1-UAF1 inh -24.7%.
For CCCN(CCC)S(=O)(=O)c1ccc(Cl)c([N+](=O)[O-])c1 the results were USP2a inh 1.3%, PLK1 PBD block -11.5%, PI5P4K alpha inh 0.5, WRN helicase inh 1.2%[57.1 µM] and USP1-UAF1 inh -1.4%.
Screening O=C(Nc1ccccc1Br)c1ccc(OC(=S)N2CCOCC2)cc1 returned USP2a inh -0.7%, PLK1 PBD block 29.9µM*, PI5P4K alpha inh -9.9, WRN helicase inh 2.7% and USP1-UAF1 inh -2.9%.
For Cc1ccc(NC(=O)CC(C)S(=O)(=O)c2ccc3c(c2)NC(=O)CO3)cc1C (stereo not given) the results were USP2a inh 4.2%, PLK1 PBD block 23.8µM*, PI5P4K alpha inh 1.7, WRN helicase inh -10.7% and USP1-UAF1 inh -8.9%.
`O=[N+]([O-])c1ccc(O)c(/C=N/Nc2ncnc3c2cnn3-c2ccccc2)c1` gave USP2a inh 4.4%, PLK1 PBD block -28.9%, PI5P4K alpha inh -74.6*, WRN helicase inh -6.4% and USP1-UAF1 inh -13.4%.
Screening CCOC(=O)c1c(C)oc2nc(C)nc(NCc3ccc(F)cc3)c12 returned USP1-UAF1 inh -18.0%.
Screening CCc1ccccc1OCC(=O)Nc1cc(S(=O)(=O)N2CCOCC2)ccc1N1CCCCC1 returned USP2a inh 4.5%, PLK1 PBD block 9.6%, PI5P4K alpha inh -2.3, WRN helicase inh -4.2% and USP1-UAF1 inh -25.4%.
Screening Cc1ccc(Cc2cnc(NC(=O)c3ccc4c(c3)CC(c3ccccc3)OC4=O)s2)cc1 (stereo not given) returned USP1-UAF1 inh -17.9%.
CC(C)Oc1ccc(C(=O)N(Cc2ccc(N(C)C)cc2)Cc2ccco2)cc1 was read as USP1-UAF1 inh -18.3%.
`O=c1c(-c2ccco2)nc2ccccc2n1C(CCc1ccccc1)c1nc2ccccc2[nH]1` (stereo not given) gave PLK1 PBD block 2.99µM*, PI5P4K alpha inh -73.3* and WRN helicase inh -12.8%.
`C=Cc1ccc(Cn2c(=O)n(-c3ccc(C)cc3)c(=O)c3c2c2cc(OC)ccc2n3C)cc1` gave USP1-UAF1 inh -21.5%.
Screening O=C(/C=C/c1ccco1)c1ccc(NC(=O)C23CC4CC(CC(C4)C2)C3)cc1 returned USP2a inh -1.3%, PLK1 PBD block -24.3%, PI5P4K alpha inh -76.9*, WRN helicase inh inconclusive and USP1-UAF1 inh -4.4%.
Cc1ccc(CNC(=O)[C@H](C)[C@H]2C[C@]2(C)[C@H](NC(=O)OCc2ccccc2)c2ccccc2)o1 was read as USP2a inh -4.2%, PLK1 PBD block -16.3%, PI5P4K alpha inh -52.0*, WRN helicase inh -11.4% and USP1-UAF1 inh -15.9%.
Screening O=C1C=CC(=Nc2ccc(F)cc2)O1 returned PLK1 PBD block inconclusive, PI5P4K alpha inh -17.5, WRN helicase inh inconclusive and USP1-UAF1 inh -2.6%.
O=C(CN1CCN(c2ccc(F)cc2)CC1)Nc1nccs1 was read as USP2a inh 4.8%, PLK1 PBD block 23.8µM*, PI5P4K alpha inh 1.3, WRN helicase inh 12.9% and USP1-UAF1 inh inconclusive.
`Cc1ccc(N(Cc2cccs2)C(=O)c2ccc(OC(C)C)cc2)cc1` gave USP1-UAF1 inh -7.9%.
Screening O=C1C=CC(=Nc2ccc3c(c2)C(=O)c2ccccc2-3)O1 returned PLK1 PBD block -8.0%, PI5P4K alpha inh -57.8*, WRN helicase inh -20.6% and USP1-UAF1 inh -10.7%.
`C/C=C\C=C/C(=O)Nc1cccc(C2=NOC3(C2)C[C@@H](C(N)=O)N(C(=O)/C=C/C=C\C)C3)c1` (stereo not given in full) gave USP2a inh 0.0%, PLK1 PBD block inconclusive, PI5P4K alpha inh -94.5*, WRN helicase inh 25.1µM* and USP1-UAF1 inh inconclusive.
COc1ccc(S(=O)(=O)CCC(=O)N2c3ccccc3CC2C)cc1 (stereo not given) was read as USP2a inh 0.9%, PLK1 PBD block -15.4%, PI5P4K alpha inh -9.8, WRN helicase inh -4.8% and USP1-UAF1 inh -11.2%.
Screening CCOC(=O)c1cc2c(=Cc3ccc(N(C)C)cc3)c3ccccc3n2[n+]1C returned PLK1 PBD block 13.4µM*, PI5P4K alpha inh -15.4, WRN helicase inh 15.8µM* and USP1-UAF1 inh 15.8µM*.
`O=C(Cn1cc(C(=O)C(F)(F)F)c2ccccc21)N1CCCCCC1` gave USP1-UAF1 inh -24.5%.
`O=C(Nc1ccccc1)Nc1ccc2ocnc2c1` gave USP2a inh 0.9%, PLK1 PBD block 21.2µM*, PI5P4K alpha inh 0.1, WRN helicase inh 0.9% and USP1-UAF1 inh -3.6%.
Screening Cc1ccc(S(=O)(=O)CCC(=O)OCC(=O)Nc2sccc2C#N)cc1 returned PLK1 PBD block -3.0%, PI5P4K alpha inh -60.4*, WRN helicase inh -2.4% and USP1-UAF1 inh -26.6%.
Screening Cc1ccc(C)c(C(=O)CSc2n[nH]c(C)n2)c1 returned USP2a inh 0.0%, PLK1 PBD block inconclusive, WRN helicase inh 7.0% and USP1-UAF1 inh -23.7%.
For COc1cccc(-c2nn3c(-c4ccccn4)nnc3s2)c1 the results were USP2a inh 0.0%, PLK1 PBD block -8.3%, PI5P4K alpha inh -1.9, WRN helicase inh -3.9% and USP1-UAF1 inh -7.8%.
Screening O=S(=O)(Nc1cc2nc3ccccc3nc2n1Cc1ccccc1)c1ccc(Cl)cc1 returned USP2a inh 7.1%, PLK1 PBD block inconclusive, PI5P4K alpha inh -13.8, WRN helicase inh inconclusive and USP1-UAF1 inh 25.1µM*.
